Structures are written as SMILES. The panel holds about 79,000 compounds, 15% with a hit somewhere; the sample as a whole holds those more often. A number with no mark means an inactive call. Cut-off read from the data, not from the text of the source: active = growth inhibition above about 70%; inactive = the rest.

One assay can be described thus: NCI Yeast Anticancer Drug Screen. Data for the cln2 rad14 strain (AID 165).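 Note: 0% = growth equal to vehicle treated cultures.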 The following applies: S. cerevisiae cln2 rad14 strain, at 50.0 µM, hits give high values. A digest of the protocol:
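Test compounds were added to cln2 rad14 yeast cultures; inhibition of growth was then determined by comparison with vehicle treatment.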
As to `CCCCCCCCCCCC(=O)NC(=S)Nc1ccc(C(=O)OCC)cc1`, the growth inhibition was 1.35%.
Turning to `Cn1nnc(CCCl)n1`, the growth inhibition is -36.9%.
Consider `C=C(C)Cc1c(C)c(Cl)cc(Cl)c1OC(=O)Nc1ccccc1`, for which the growth inhibition is 9.35%.
Still for that read-out and setting: for `COC(=O)C1(O)C(=O)NC2=C1C(=O)c1ccccc1C2=O` (stereo not drawn) the value was -8.7%; for `COC(=O)Cc1oc(=O)n(-c2ccccc2)c(=O)c1C(=O)OC`, -10.5%.
The same measure, in the same setting: for `N#CC1=C(N)NC(=O)C(C(N)=O)C1c1ccccc1Cl` (stereo not drawn) the value was -11.3%; for `CSc1ccc(C(=NO)c2ccc(SC)cc2)cc1`, -0.85%.
With `CCCNc1nc(Cl)nc2c1cnn2C`, the growth inhibition is 1.25%.
Same read-out and setting: for `CN1CCC2(CC1)C(=O)N(Cc1ccccc1)C(=O)C2c1ccccc1` (stereo not drawn) the value was 6.05%; for `CCCCn1cnc2c(=S)nc[nH]c21`, -11.6%.
Same read-out and setting: to `CC(=O)c1c(C)n(-c2ccccc2)c2c1nnc1ccccc12` belongs -8.65%.
Same read-out and setting: to `Cc1cc(Cl)cc(Cl)c1OCC(=O)O` belongs -24.3%; to `S=C(SCc1nc(-c2ccc(Cl)cc2)no1)N1CCSCC1`, -2.6%.

The nature of another assay: NCI Yeast Anticancer Drug Screen. Data for the bub3 strain (AID 167). Conditions: S. cerevisiae bub3 mutant strain, at 50.0 µM, hits give high values. The method in brief:
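Part of a panel of yeast mutants defective in DNA damage repair or cell cycle regulation. Each strain is grown with compound, and inhibition is calculated relative to solvent-treated cultures.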
As to `O=C1OC(=O)c2ccccc21`, the growth inhibition was -2.2%.
On the same count and under the same terms, to `CSc1nsc(SC)c1C(N)=O` belongs 16.2%.
On the same count and under the same terms, for `ClCC1CCCO1` (stereo not drawn) the value was 24.9%.
Still for that read-out and setting: to `C=CC(=O)OCCCS(=O)(=O)[O-].C=CC(=O)OCCCS(=O)(=O)[O-].NC1CCCCC1N.[Pt+4]` belongs 14.1%; to `NCc1c(Cl)c(Cl)c(Cl)c(CN)c1Cl`, 17.8%.
As to `O=C1c2ccccc2C(=O)c2c1cccc2S(=O)(=O)Nc1ccccc1`, the growth inhibition is 20.1%.
As to `COC(=O)c1nc[nH]c1C(=O)OC`, the growth inhibition is -0.8%.
With `O=C1c2ccccc2C(=O)N1c1ccc(C(F)(F)F)cc1[N+](=O)[O-]`, the growth inhibition was 14.5%.
Regarding `COc1ccccc1C(=O)O`, the growth inhibition is -7.35%.
On the same count and under the same terms, for `CC(C)=NNC(=O)c1ccccc1O` the value was 1.65%; for `COC1/C=C/OC2(C)Oc3c(C)c(O)c4c(O)c(c(C5SCCS5)c(O)c4c3C2=O)NC(=O)/C(C)=C\C=C\C(C)C(O)C(C)C(O)C(C)C(O)C1C` (stereo not drawn), 0%.
Still for that read-out and setting: for `CCCCCC1NC(C)(C)CO1` (stereo not drawn) the value was 9.65%; for `CN(/N=C\c1ccc([N+](=O)[O-])cc1)C(=O)c1ccccc1`, 19.4%.
On the same count and under the same terms, for `Cc1cn(C2CC3OP(=O)(OCc4ccccc4)OCC3O2)c(=O)[nH]c1=O` (stereo not drawn) the value was 8%.
As to `N#CC(C#N)=CNC(=S)Nc1ccc(S(=O)(=O)Nc2nccs2)cc1`, the growth inhibition is -3.05%.
Same read-out and setting: to `CCOc1ccccc1NC(=O)CC1Sc2ccccc2NC1=O` (stereo not drawn) belongs 3.85%.
As for `Cc1cc(Cl)c(Cl)cc1NC(=O)c1c(Br)c(Br)c(Br)c(Br)c1C(=O)O`, the growth inhibition is -3.2%.
On the same count and under the same terms, for `COc1c2cc(C(C)(C)C)cc1CSCc1cc(C(C)(C)C)cc(c1OC)CCCCC2` the value was -14.6%.
Still for that read-out and setting: to `CCOCCOCCOCOCCOCCOCC` belongs 25.9%.
For the molecule `CCc1ccc(O)cc1`, the growth inhibition is -11.9%.
Same read-out and setting: for `NC(N)=NC(=S)Nc1ccc(Cl)cc1` the value was -15.7%; for `CCCN1C(=O)CN(S(=O)(=O)c2ccc(Cl)cc2)C1=O`, -1.25%; for `CCN(CC)CCSSCCN(CC)CC`, 2.35%.
In the case of `CCCCCCCCCCCCS(=O)(=O)O` (tested in a mixture with another compound), the growth inhibition is -22.5%.
On the same count and under the same terms, for `CC(Nc1cnccn1)Nc1cnccn1` the value was -5.2%; for `Cn1cc(S(C)=O)c(=O)c2ccccc21` (stereo not drawn), 8.3%; for `COC(=O)C1(CC(=O)c2ccccc2)NC(=S)NC(=O)C1C#N` (stereo not drawn), -33.5%.
Take `CCCCCCCCCCCC(=O)NC(=S)Nc1ccc(C(=O)OCC)cc1`: the growth inhibition is 29.4%.
Still for that read-out and setting: to `Cn1nnc(CCCl)n1` belongs 16.8%; to `C=C(C)Cc1c(C)c(Cl)cc(Cl)c1OC(=O)Nc1ccccc1`, 29.9%; to `COC(=O)C1(O)C(=O)NC2=C1C(=O)c1ccccc1C2=O` (stereo not drawn), 28.9%.
As for `COC(=O)Cc1oc(=O)n(-c2ccccc2)c(=O)c1C(=O)OC`, the growth inhibition is 10.1%.
Consider `N#CC1=C(N)NC(=O)C(C(N)=O)C1c1ccccc1Cl` (stereo not drawn), for which the growth inhibition is -11.4%.
Still for that read-out and setting: for `CSc1ccc(C(=NO)c2ccc(SC)cc2)cc1` the value was -8.5%; for `CCCNc1nc(Cl)nc2c1cnn2C`, 14.4%; for `CN1CCC2(CC1)C(=O)N(Cc1ccccc1)C(=O)C2c1ccccc1` (stereo not drawn), 3.4%.
Same read-out and setting: to `CCCCn1cnc2c(=S)nc[nH]c21` belongs -1%; to `CC(=O)c1c(C)n(-c2ccccc2)c2c1nnc1ccccc12`, -5.65%; to `Cc1cc(Cl)cc(Cl)c1OCC(=O)O`, -1.75%.
For `S=C(SCc1nc(-c2ccc(Cl)cc2)no1)N1CCSCC1`, the growth inhibition was -3.25%.

A further assay in a line: NCI Yeast Anticancer Drug Screen. Data for the mlh1 rad18 strain (AID 175). The following applies: S. cerevisiae mlh1 rad18 strain growth inhibition; at 50.0 µM; hits give high values. A digest of the protocol: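 Inhibition values reflect reduced growth of mutant yeast versus vehicle-treated controls following compound exposure; the mutations affect DNA damage repair.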
As for `O=C1OC(=O)c2ccccc21`, the growth inhibition is 0.05%.
In the case of `CSc1nsc(SC)c1C(N)=O`, the growth inhibition is -0.85%.
The same measure, in the same setting: for `ClCC1CCCO1` (stereo not drawn) the value was 25.6%.
Still for that read-out and setting: to `C=CC(=O)OCCCS(=O)(=O)[O-].C=CC(=O)OCCCS(=O)(=O)[O-].NC1CCCCC1N.[Pt+4]` belongs 9.75%; to `NCc1c(Cl)c(Cl)c(Cl)c(CN)c1Cl`, 19.5%; to `O=C1c2ccccc2C(=O)c2c1cccc2S(=O)(=O)Nc1ccccc1`, -3.6%.
As to `COC(=O)c1nc[nH]c1C(=O)OC`, the growth inhibition is 12.6%.
Same read-out and setting: for `O=C1c2ccccc2C(=O)N1c1ccc(C(F)(F)F)cc1[N+](=O)[O-]` the value was 7.2%; for `COc1ccccc1C(=O)O`, -5%; for `CC(C)=NNC(=O)c1ccccc1O`, -10.2%.
The same measure, in the same setting: to `COC1/C=C/OC2(C)Oc3c(C)c(O)c4c(O)c(c(C5SCCS5)c(O)c4c3C2=O)NC(=O)/C(C)=C\C=C\C(C)C(O)C(C)C(O)C(C)C(O)C1C` (stereo not drawn) belongs 36.9%.
Still for that read-out and setting: for `CCCCCC1NC(C)(C)CO1` (stereo not drawn) the value was 10.7%; for `CN(/N=C\c1ccc([N+](=O)[O-])cc1)C(=O)c1ccccc1`, -7.35%.
In the case of `Cc1cn(C2CC3OP(=O)(OCc4ccccc4)OCC3O2)c(=O)[nH]c1=O` (stereo not drawn), the growth inhibition was 4.15%.
Take `N#CC(C#N)=CNC(=S)Nc1ccc(S(=O)(=O)Nc2nccs2)cc1`: the growth inhibition is -3.65%.
Still for that read-out and setting: to `CCOc1ccccc1NC(=O)CC1Sc2ccccc2NC1=O` (stereo not drawn) belongs 21.5%; to `Cc1cc(Cl)c(Cl)cc1NC(=O)c1c(Br)c(Br)c(Br)c(Br)c1C(=O)O`, 28.4%.
For the molecule `COc1c2cc(C(C)(C)C)cc1CSCc1cc(C(C)(C)C)cc(c1OC)CCCCC2`, the growth inhibition was -1.6%.
Same read-out and setting: for `CCOCCOCCOCOCCOCCOCC` the value was -4%.
On the same count and under the same terms, for `CCc1ccc(O)cc1` the value was 6.3%; for `NC(N)=NC(=S)Nc1ccc(Cl)cc1`, 31.1%.
Same read-out and setting: for `CCCN1C(=O)CN(S(=O)(=O)c2ccc(Cl)cc2)C1=O` the value was -46.9%.
`CCN(CC)CCSSCCN(CC)CC`: the growth inhibition was 5.3%.
On to `CCCCCCCCCCCCS(=O)(=O)O` (tested in a mixture with another compound), for which the growth inhibition is -12.8%.
On the same count and under the same terms, to `CC(Nc1cnccn1)Nc1cnccn1` belongs 1.05%; to `Cn1cc(S(C)=O)c(=O)c2ccccc21` (stereo not drawn), -2.35%; to `COC(=O)C1(CC(=O)c2ccccc2)NC(=S)NC(=O)C1C#N` (stereo not drawn), -3.35%.
Still for that read-out and setting: to `CCCCCCCCCCCC(=O)NC(=S)Nc1ccc(C(=O)OCC)cc1` belongs 45.4%.
Take `Cn1nnc(CCCl)n1`: the growth inhibition is 5.5%.
As to `C=C(C)Cc1c(C)c(Cl)cc(Cl)c1OC(=O)Nc1ccccc1`, the growth inhibition is 19.7%.
With `COC(=O)C1(O)C(=O)NC2=C1C(=O)c1ccccc1C2=O` (stereo not drawn), the growth inhibition is 13.8%.
The same measure, in the same setting: for `COC(=O)Cc1oc(=O)n(-c2ccccc2)c(=O)c1C(=O)OC` the value was -3.6%; for `N#CC1=C(N)NC(=O)C(C(N)=O)C1c1ccccc1Cl` (stereo not drawn), -12.8%; for `CSc1ccc(C(=NO)c2ccc(SC)cc2)cc1`, -11.7%.
Same read-out and setting: to `CCCNc1nc(Cl)nc2c1cnn2C` belongs 6.95%.
The same measure, in the same setting: for `CN1CCC2(CC1)C(=O)N(Cc1ccccc1)C(=O)C2c1ccccc1` (stereo not drawn) the value was -13.4%; for `CCCCn1cnc2c(=S)nc[nH]c21`, -0.95%.
In the case of `CC(=O)c1c(C)n(-c2ccccc2)c2c1nnc1ccccc12`, the growth inhibition is 4.15%.
Still for that read-out and setting: for `Cc1cc(Cl)cc(Cl)c1OCC(=O)O` the value was 0.05%; for `S=C(SCc1nc(-c2ccc(Cl)cc2)no1)N1CCSCC1`, -9.4%.
